According to PubChem BioAssay AID2546 (National Center for Advancing Translational Sciences (NCATS), 2010):
Screen size: about 310,000 compounds; about 11,000 (3.5%) were called active. A call without a number means that no potency is given here. Not shown: some 8% with an inconclusive outcome. This is one part of a sample in which actives are shown more often than they occur. A number with no mark means an inactive call. Calls come from the whole dose curve; as a rule, active = well fitted inhibition curve with a large enough effect; inconclusive = small, poorly fitted or top-dose-only effect, or effect the other way; inactive = flat fitted curve, though single readings scatter.
Potency is the fitted concentration of half-maximal effect.

Experiment: VP16 counterscreen qHTS for inhibitors of ROR gamma transcriptional activity;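 note: Gal4-VP16 expression switched on by copper sulfate through the metallothionein promoter; nearly all actives have a fitted effect of over 50% in size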
Details: Drosophila S2 Gal4-VP16 UAS-luciferase, luminescence, 20 h; series mostly up to 53.6 µM
With COc1ccc(C(=O)c2c(C)c(CCC#N)n3ccccc23)c(OC)c1 the Potency was “inactive”.
For COc1ccc(NC(=O)CCCC(=O)c2ccccc2)cc1, the Potency was “inactive”.
For CNc1nc(-c2ccccc2OC)nc2ccccc12, the Potency was “inactive”.
With O=C(CN1CCN(Cc2ccccc2)CC1)Nc1ccc(F)c(F)c1 the Potency was “inactive”.
For O=C(CC1Nc2ccccc2NC1=O)Nc1ccccc1 (stereo not drawn), the Potency was 5.01 µM (active).
In the case of Cc1cccc(C)c1N1C(=O)CN(Cc2ccccc2)C1=S, the Potency is reported as “inactive”.
With CCOc1ccc(C)cc1S(=O)(=O)NC1CCCCCC1 the Potency was “inactive”.
For COc1ccc(C2NC(=O)c3ccccc3N2)cc1 (stereo not drawn), the Potency was “inactive”.
With O=C(Nc1cccc(S(=O)(=O)Nc2ccc(Cl)cc2)c1)c1ccc2c(c1)OCCO2 the Potency was 0.794 µM (active).
With C[C@@H](NC(=O)OC(C)(C)C)c1nnc(S(=O)(=O)Cc2ccccc2)o1 the Potency was 4.47 µM (active).
With Cc1occc1C(=O)Nc1nnc(C2CCCCC2)s1 the Potency was “inactive”.
For O=C(CSCC(=O)Nc1cccc([N+](=O)[O-])c1)Nc1ccccc1, the Potency was “inactive”.
For COc1ccc(COC(=O)c2ccc(Cl)c(S(=O)(=O)N3CCOCC3)c2)cc1F, the Potency was “inactive”.
In the case of O=C(/C=C/c1ccc2c(c1)OCCO2)c1ccc(O)cc1, the Potency is reported as 4.47 µM (active).
With CCOC(=O)CN/C=C(\C#N)c1ccc(F)cc1 the activity, negative = inhibition was -4.69% [at 10 µM].
In the case of COC(=O)c1ccc2c(=O)n(CCN3CCOCC3)c(SCC(=O)Nc3cccc(OC)c3)nc2c1, the Potency is reported as “inactive”.
In the case of COc1cc(/C(=C/c2ccccc2)c2ccccc2)c2c(c1)oc1ccccc12, the Potency is reported as “inactive”.
With O=C(NCc1ccccn1)c1cc(-c2ccccc2Cl)on1 the Potency was “inactive”.
In the case of O=C(O)[C@@H]1CCCN1c1ncnc2sc3c(c12)CCC3, the Potency is reported as “inactive”.
In the case of O=C(NCCNc1ccccc1[N+](=O)[O-])c1ccccc1F, the Potency is reported as “inactive”.
With O=C(CCCn1c(=O)[nH]c2cc(Cl)ccc2c1=O)NCCN1CCN(c2ccccc2)CC1 the Potency was “inactive”.
For CCNc1ncc2ncc(=O)n(CCc3ccccc3)c2n1, the Potency was “inactive”.
For N#C/C(=C(/O)COc1cccc2ccccc12)c1nc2ccccc2[nH]1, the Potency was 7.94 µM (active).
With CCCCNC(=O)C(=O)c1ccccc1NC(C)=O the Potency was “inactive”.
In the case of CC(C)(O)C#Cc1ccc(CN2CCC(CO)(CCc3ccccc3)CC2)cc1, the Potency is reported as “inactive”.
With Cc1ccc(-c2cnc(NC(=O)CCC(=O)N(C)Cc3ccccc3)n2C)cc1 the Potency was 4.47 µM (active).
With O=C(COc1ccc2c3c(c(=O)oc2c1)CCCC3)NCC(O)c1ccccc1 (stereo not drawn) the Potency was “inactive”.
With Cc1cc(NC(=O)CCN2CCN(Cc3ccccc3)CC2)ccc1Br the Potency was “inactive”.
